Whole data set: some 33,000 sequences, median “E-score (-0.5 to 0.5)” near -0.04, cut for the highest 2% near 0.36. The entries come from a sample that favours the highest values as a whole.
Biological target: T1, Hmlalpha2 (UniProt P0CY09)
T1 sequence: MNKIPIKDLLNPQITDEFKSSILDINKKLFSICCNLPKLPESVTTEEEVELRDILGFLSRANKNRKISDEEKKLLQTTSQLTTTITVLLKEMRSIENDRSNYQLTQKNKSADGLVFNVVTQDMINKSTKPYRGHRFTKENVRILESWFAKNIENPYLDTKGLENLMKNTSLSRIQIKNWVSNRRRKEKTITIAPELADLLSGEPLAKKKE
Assay: PBM E-score (8-mer binding enrichment) (E-score (-0.5 to 0.5)); higher = stronger / more preferred TF binding
Conditions: protein concentration: 200 nM; construct: GST-full length
Description: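 Universal 'all 10-mer' protein binding microarrays (Agilent AMADID 015681) probed with GST-tagged S. cerevisiae TFs (full-length or DBD) made by in vitro transcription/translation (PURExpress), about 100-200 nM. Bound TF was detected with fluorescent anti-GST. Each ungapped 8-mer (which stands for itself and its reverse complement) is scored by the PBM enrichment score (E-score), a modified Wilcoxon-Mann-Whitney statistic from -0.5 to +0.5, computed with the Universal PBM Analysis Suite. Scale: above 0.35 generally sequence-specific binding.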

Sequence	PBM E-score
AACACACT	0.313
CTGTATAA	0.209
GATCTAAC	0.0316
AGAACACA	0.268
ACACGTCT	0.368
GGCGTGAA	-0.0431
ACATAACC	0.222
ATTGTGTA	0.42
AACACTTC	0.138
AACTAGGG	-0.094
TCAGAAGA	-0.267
GGCAACAA	0.0607
GATGAGCC	-0.213
AGACGCCG	-0.154
AATGTACC	0.166
GACGTGGA	-0.209
AACAACGG	0.138
AACATTAC	0.332
GTTCTAGA	-0.00839
GTGAAGCA	-0.113
ACCTATGC	-0.0222
AACATATA	0.286
ACTTAACA	0.388
ACTACACA	0.406
ATTTTACC	0.188

Sequence	PBM E-score
AGGTAAAG	0.19
CATGGGGC	0.0176
AAGTTATG	0.256
AGTACAAG	0.267
AACTCACT	0.0592
GGCCGACA	-0.247
CCGGCGGA	-0.234
CGAATCGC	-0.169
CTCTGTAC	-0.00455
ATATGTTC	0.198
AGCGCGTA	0.388
AATACGTC	0.226
CCCCATTC	-0.266
ACGGCCCC	-0.437
ATATTACA	0.439
CGTGTGTA	0.413
AAGGGTGC	-0.233
GATGTTTA	0.223
CCATGGTA	0.00138
ACTACACG	0.454
AAATACAT	0.441
CTACAGCC	-0.113
ATCTCACC	-0.126
ATGTAAGA	0.433
CTTTCATA	0.162

Sequence	PBM E-score
CCATGAGG	-0.313
AAGTAGTC	0.0858
CCATTACC	-0.0103
GTTCTACA	0.29
CGCGTAAG	0.369
TCAGGGCA	-0.0208
CACATGTG	0.163
ACATAACG	0.368
CTTACATA	0.426
AAAGCGAG	0.107
CTCCAGGC	-0.185
ATGTAAAC	0.483
ACCCGACC	-0.145
ACTATGTA	0.444
ACTCCTCC	-0.17
TGCGTTAA	0.397
CACACGAC	0.223
ACAAGCGA	0.112
AGTACAAT	0.25
AACGTGTA	0.455
GCATGACA	0.188
GCATGGCC	-0.0405
ATATTCTA	0.169
GGGTGTAC	-0.0223
GGCGTTAA	0.216

Sequence	PBM E-score
CGCTCTGA	-0.135
TCGTTGCA	0.0513
ACTTGAGG	-0.203
ACAGAGAG	-0.0914
GTTGCACA	0.0871
GCATGTCA	0.36
CTATGTAA	0.485
GAGTAGCA	-0.0964
AGTCGGGA	-0.192
ATGCACAC	0.106
GGCCATTA	0.0102
AAGTATTG	0.0978
ATGCGTAC	0.273
CCGTTTAC	0.259
CTTTACAA	0.38
CGTAAACA	0.394
GTCGTGGA	-0.154
CCATGATA	-0.142
ATCTACAG	0.151
TCGCGTAA	0.45
ATATTCTG	0.00643
GCGTTATA	0.218
CACGTAAA	0.405
CCATTACG	0.13
GGATTACA	0.444

Sequence	PBM E-score
CTGTCAAA	0.18
CGCGTTAG	0.3
AATCGTAC	0.102
TGGATACA	0.17
AAGTTAAC	0.303
CGTGTCGC	0.214
CCAGTGAC	-0.125
CGTTTAGA	-0.00881
ATCCTCCA	-0.166
AGGCTGCC	-0.401
ACATGCAC	0.36
ACCTTACC	0.0897
ATCATGGG	-0.0934
GTTCTGAA	0.213
CCACGACG	-0.097
TACAACAA	0.343
AGGCCAAG	-0.247
CCGTAAAG	0.0757
GCTATGCA	-0.0142
ATTTTACA	0.41
AGTTTACA	0.405
TCCTATCA	-0.172
TAAACGGA	0.0215
CTAGATCC	-0.22
GTCTACAC	0.364

Sequence	PBM E-score
GCTTAACA	0.378
CCCATATC	-0.145
AACACGTG	0.348
CGACGTTA	0.231
AGCAAACG	-0.0759
AAAGGGAC	-0.2
CGTATACA	0.377
CATAAACA	0.384
ACGTTAAG	0.255
GCATGTAC	0.408
CGCTAAAC	0.0834
AGATGGTG	-0.0243
AGTTCTCA	0.0389
ACACCTAG	-0.163
CTATGTAC	0.401
ATATGCCC	-0.274
GCCAAACA	-0.107
CTATTACC	-0.0498
AGGTCTGG	-0.101
AACATAAA	0.28
CCGGCTGC	0.0149
AATTAACT	0.173
CTGTGTCA	0.0766
ATTTACCA	0.21
GTATGTTA	0.414

Sequence	PBM E-score
GTTTACTA	0.356
GTGGCTGA	-0.248
CCCTTGGC	-0.35
TAAACTTA	0.228
AGATAGAA	-0.166
ATCTTGTA	0.383
TCATGCCA	0.0681
CGTGTTGC	0.301
AGGTACAA	0.21
CTTGTATA	0.289
AACGTGTG	0.233
AATTACAG	0.307
CTATGAAG	-0.149
AGATACAT	0.388
ACTCCACA	0.0494
CATGCGCC	-0.0099
CAGTGTTA	0.212
ACTGCTTG	-0.00682
ACCAATTA	0.195
AGGCGATG	-0.128
GATTGTGC	0.0144
GCTAACAC	0.366
AGTGCACC	-0.2
TGATCAAA	-0.137
CTCGTAGA	-0.0578

Sequence	PBM E-score
ATATTACG	0.352
AGTGCCAG	-0.0844
GACTTGGC	-0.347
CGGAGCTA	-0.0643
CTATACAG	0.0549
AACACAGG	0.247
ACAGTGTA	0.244
ATGTAGAA	0.43
CACCGACG	0.00164
ATGTTTAC	0.433
GATTAAAC	0.155
ACAGATGC	-0.0548
CTTAAACA	0.128
AAACGGGT	0.153
CACACCAG	-0.011
AGACGACG	-0.129
GCGTGTCA	0.382
CCAACACC	-0.206
GATACATC	0.169
CTGCCTTA	-0.206
CCCAAACG	-0.123
CTATGGAC	-0.125
TGTTTTAA	0.382
CTTCAACA	0.341
CCTTAGAG	-0.462

Sequence	PBM E-score
GTTACACA	0.435
AGCCACCG	-0.248
ATACTCCG	-0.0161
ACTGTGTC	0.174
CCGATTAC	0.216
ATGTAATC	0.478
ACAATTAC	0.376
TATGTCAA	0.426
ATGGCAAA	-0.00556
CTATAACA	0.335
ACTTGTTA	0.259
TAGCAGCA	-0.0647
GCTTTACA	0.405
CCCGTGGA	-0.176
CCACATGA	0.109
ACCACGAG	-0.135
AATGTTAG	0.185
GGTTTACA	0.396
ATGTTACA	0.401
AGTAACAA	0.288
AGGGCCCA	-0.239
GTGTAGTA	0.323
CTAAACAA	0.0668
GGATGTTA	0.299
CATAATAA	0.281

Sequence	PBM E-score
CTCTACAG	0.0676
AAATGTTG	0.0925
CCCGTGTC	0.168
AGGTAAAT	0.24
CTTGGTCC	-0.159
AGGTACAC	0.0905
GAGCTACC	-0.059
CCCATACC	-0.159
CAAGTACA	0.266
CTTGAGGA	-0.227
CCTGTAAC	0.093
GGTATGGA	-0.18
GCATGTCC	-0.0024
CGATTGCG	-0.0285
ACGCGTAA	0.394
ACACAGCG	0.424
ATACATAT	0.393
CTTTCTTC	-0.09
TCAGCGGA	-0.169
ATGTAGGA	0.236
CACACAGA	0.221
AGCTGCAG	-0.168
AAATTGCC	-0.0531
AGTGCTCG	-0.187
GGACTAGA	-0.227

Sequence	PBM E-score
ACACTACA	0.397
CTGAATTC	0.0173
AAAGCCAT	0.0384
ACACGCAA	0.35
ACACATAT	0.317
AACACGCG	0.406
CGTGTTCA	0.369
TCGCCTCA	-0.118
ACATTACT	0.303
ACGCGTTA	0.342
GAACACAA	0.319
GACATGCA	0.294
CCATTGCG	-0.262
ATAGATTA	0.151
CACATGGG	-0.0456
AACAACAT	0.385
AAGCACGC	0.0885
ATTTACGC	0.347
GCCGTGCA	0.0721
AAACGTGG	-0.0689
ATGTAGGC	0.169
ATGTTGAG	0.33
CAAACACG	0.314
ACTTTACC	0.151
ACGTGTAT	0.402

Sequence	PBM E-score
CCATGACG	-0.105
GATTACCC	0.109
AGAGATAG	-0.0703
AGCGTGTC	0.317
GCCTTGTA	0.33
ATTATGTA	0.415
CAACACAC	0.349
AACCATGC	-0.0458
GGTAAGAA	-0.0659
GAATTGAC	0.104
ATGTACAT	0.457
CCATAGCA	-0.145
AGAACTAA	0.189
GTTGTGTA	0.448
ATGCTGGC	0.0473
GGTGTAAC	0.288
ATACATCG	0.299
AGATTACT	0.141
GGCTCTTA	-0.184
TACATATA	0.374
AACACACG	0.319
CGACAATC	-0.19
CATGTAAG	0.47
CGCGTAAA	0.454
TCATAGCA	-0.0434

Sequence	PBM E-score
GACGTGTA	0.41
CTACACAA	0.369
ACATGCTA	0.379
AGTCGCGA	-0.0755
CAACACAA	0.35
CGTTTACC	0.0999
CACGTAAC	0.196
CTTACAAA	0.232
ATCTGGGG	-0.267
ACCGCGAT	-0.0546
AGTAGATG	0.136
CTTTTACA	0.453
ATACACCA	0.215
TGCAGCAA	-0.0391
CGTAATCA	0.367
TAGGTTGA	0.0343
CGCGTATA	0.372
ATACTATC	0.0717
ATGTCATA	0.311
ACATGAAT	0.371
AAACATGA	0.388
GTTAAACA	0.375
AATGTACG	0.108
ACAGGGAA	0.0611
CATGTGGA	0.144

Sequence	PBM E-score
CAGGGGCG	-0.0915
CGATTACG	0.274
CGTTAGGA	0.0405
ATACGTAA	0.379
ATGGCGCC	-0.249
TACCCACA	-0.015
CGCTATAA	-0.00727
ACGTTATA	0.275
CAATCCTG	0.0153
ACGGGGGG	-0.22
CCCTAACG	-0.0128
AAGCGTGG	-0.0995
CTGTTTCC	-0.11
AATCTACT	0.098
CATTCTCG	-0.0595
CACATGTC	0.22
CTCCTAAG	-0.115
AACGAACC	0.036
CACTACAA	0.268
